Reference: PubChem BioAssay AID652257 (The Scripps Research Institute Molecular Screening Center, 2013)
Where “and” joins values, the source holds several entries; their conditions need not be identical. Equal entries are not always repeated. Out of some 370,000 compounds screened, about 4,800 (1.3%) were called active. The sample holds actives, similar compounds and a random draw of the others, so the mix is not that of the screen.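 Rule for the calls: active = inhibition above about 21% made by adding two undisclosed values (limit read from the data); inactive = the rest.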 Where a structure was tested more than once in an assay, its records may differ in their call.

These compounds were tested against Protein arginine N-methyltransferase 1 (Homo sapiens) (UniProt Q99873) (assay: human PRMT1 activity-probe blockers – biochemical, fluorescence polarization, primary screen (AID 652257)). Details: recombinant PRMT1, activity-based probe fluorescence polarization; at 2.79 µM; stronger effect = higher value.
Sequence of Protein arginine N-methyltransferase 1 (Homo sapiens) (Q99873 whole entry, looked up): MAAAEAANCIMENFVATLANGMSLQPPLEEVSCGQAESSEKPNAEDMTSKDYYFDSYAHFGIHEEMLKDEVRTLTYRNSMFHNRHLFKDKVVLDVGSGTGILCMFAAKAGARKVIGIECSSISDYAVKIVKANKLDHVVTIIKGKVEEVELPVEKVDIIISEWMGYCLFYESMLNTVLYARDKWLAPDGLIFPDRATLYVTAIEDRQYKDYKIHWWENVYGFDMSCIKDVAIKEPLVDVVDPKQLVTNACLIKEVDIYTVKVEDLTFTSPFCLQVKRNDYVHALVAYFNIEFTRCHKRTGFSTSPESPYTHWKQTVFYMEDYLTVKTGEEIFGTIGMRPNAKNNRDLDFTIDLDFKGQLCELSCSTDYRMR

Row | SMILES | inhibition
1 | O=C(COC(=O)c1c(Cl)cccc1Cl)Nc1cccc(S(=O)(=O)NC2=NCCCCC2)c1 | -1.88% (inactive)
2 | Fc1ccc2nc(COCc3nc4ccc(F)cc4[nH]3)[nH]c2c1 | -1.38% (inactive)
3 | CC(C)(C)NC(=O)COc1ccc(CNc2ccc3[nH]c(=O)[nH]c3c2)cc1 | 35.9% (active)
4 | CCOC(=O)c1ccc(NC(=S)N2CCN(c3ccccn3)CC2)cc1 | -2.24% (inactive)
5 | CC(C)N(Cc1nnc(-c2ccccc2Br)o1)C(=O)c1cc(Cl)nc2ccccc12 | -5.25% (inactive)
6 | COC(=O)C(C(=O)OC)c1ccccc1NS(=O)(=O)c1cccc2ccccc12 | -4.23% (inactive)
7 | COC(=O)[C@]12C[C@H](CC(=O)NCc3cccs3)C(=O)N(CCc3ccc(OC)c(OC)c3)C1=C[C@H](C(C)C)O[C@@H]2C1CC1 | -1.28% (inactive)
8 | COCC1CCN(C(=O)c2ccc3oc(Cc4ccccc4)nc3c2)C1 (centres undefined) | -0.25% (inactive)
9 | COC(=O)[C@]12C[C@H](CC(=O)N3CCN(C(=O)C4CC4)CC3)C(=O)N(CCC3=CCCCC3)C1=C[C@H](C(C)C)O[C@@H]2C1CC1 | 1.61% (inactive)
10 | NS(=O)(=O)c1ccc(NC(=S)NNC(=O)c2cccs2)cc1 | 0.74% (inactive)
11 | COc1ccc(C2Nc3ccccc3C(=O)N2Cc2cccs2)cc1COc1c(C)cccc1C (centres undefined) | -1.12% (inactive)
12 | Cc1ccccc1CN1CCCCC(NC(=O)c2cccc(C#N)c2)C1=O (centres undefined) | 1.34% (inactive)
13 | C=C(C)C#CC(Cc1ccccc1)NCC1CC1 (centres undefined) | 7.99% (inactive)
14 | COC(=O)C[C@@H]1CC[C@@H]2[C@H](COc3ccc(NC(=O)c4cccc(F)c4)cc3C(=O)N2C)O1 | -3.84% (inactive)
15 | O=C(OCC(O)C(O)COC(=O)c1ccccc1)c1ccccc1 (centres undefined) | 1.36% (inactive)
16 | CCCn1c(C(Cc2ccccc2)NC(=O)COC)nc2ccccc21 (centres undefined) | 21.6% (active)
17 | O=C(CN1CCN(c2cccc(Cl)c2)CC1)Nc1ccc(S(=O)(=O)N2CCOCC2)cc1 | 1.21% (inactive)
18 | C[C@H]1CCC/C=C/C(=O)c2c(O)cc(O)cc2CC(=O)O1 | 7.7% (inactive)
19 | Cc1ccc(/C=C/C(=O)Nc2ccc([N+](=O)[O-])c(NC(=O)/C=C/c3ccc(C)o3)c2)o1 | 41.1% (active)
20 | CC(=O)N(c1ccc2oc(=O)sc2c1)S(=O)(=O)c1ccc(C)cc1 | 86% (active)
21 | Cc1ccc(Cn2cc(CN3[C@@H](C)COc4cc(Br)ccc4S3(=O)=O)nn2)cc1 | 0.27% (inactive)
22 | CN1C[C@]2(C=C3CCCCC3n3c(=O)n(-c4ccccc4)c(=O)n32)N=C1NC(=O)c1ccccc1 (some centres undefined) | 1.11% (inactive)
23 | O=C(NCCc1ccc(Cl)cc1Cl)c1cc([N+](=O)[O-])c[nH]c1=O | -1.63% (inactive)

Row | SMILES | inhibition
24 | NS(=O)(=O)c1cccc(NC(=O)COC(=O)/C=C/c2ccco2)c1 | 8.16% (inactive)
25 | CCCCCCN1CCS(=O)(=O)N(Cc2ccc(C(F)(F)F)cc2)C(C(=O)OC)C1 (centres undefined) | 0.07% (inactive)
26 | O=C(COC(=O)c1ccc2c(c1)OCCO2)NCc1ccccc1Cl | -2.85% (inactive)
27 | COc1ccc(C)cc1NC(=O)CSc1nc(SC)ns1 | 16% (inactive)
28 | O=C(Nc1cc(C(F)(F)F)ccc1Cl)c1cc2nc3c(c(C(F)(F)F)n2n1)CCCC3 | -0.92% (inactive)
29 | CC(C)OC(=O)c1cc(NC(=O)C2C3CCC(O3)C2C(=O)O)cc(C(=O)OC(C)C)c1 (centres undefined) | -2.71% (inactive)
30 | CCC(=O)Nc1ccc2c(c1)C(=O)N(C)[C@H]1CC[C@H](CC(=O)NCCOC)O[C@@H]1CO2 | 5.57% (inactive)
31 | CN1CC(=O)N=C1N | -1.28% (inactive) and 0.16% (inactive)
32 | CC(=O)Nc1ccc(NS(=O)(=O)c2cc(C)sc2C)cc1 | 3.68% (inactive)
33 | O=C(c1cc(-c2ccc(Cl)s2)nc2ccccc12)N1CCOCC1 | -5.47% (inactive)
34 | Cc1ccccc1CN1CCCCC(NC(=O)Nc2ccccc2F)C1=O (centres undefined) | -0.07% (inactive)
35 | CCOc1ccc(-n2c(SCC(=O)Nc3cc(C)c(NC(=O)c4ccccc4)cc3OC)nnc2-c2cccc(Cl)c2)cc1 | 7.2% (inactive)
36 | CO/N=C(\C(=O)N[C@@H]1C(=O)N2C(C(=O)O)=C(COC(C)=O)CS[C@H]12)c1csc(N)n1 (stereo in doubt) | 16% (inactive) and 23.3% (active) and 25.5% (active)
37 | COc1ccc(NC(=O)CSc2nnc(Cc3ccccc3)c(=O)n2N)cc1 | 31.4% (active)
38 | N#CCC[C@H]1CC[C@]2(CCCN(Cc3ccc(Cl)cc3)C2)O1 | 1.93% (inactive)
39 | Nn1c(SCC(=O)Nc2ccc(S(N)(=O)=O)cc2)nnc1-c1n[nH]c2c1CCC2 | 0.39% (inactive)
40 | S=c1ccc2ccccc2[nH]1 | 41.1% (active)
41 | Cc1ccccc1NC(=O)CSC1=NCCN1 | 9.55% (inactive)
42 | O=C(NC(=S)Nc1cccc(-c2ccc(CO)o2)c1)c1cccs1 | 21.4% (active)
43 | CCN(CC)C(=O)CC[C@H]1CC[C@]2(CCCN(Cc3ccc(Cl)cc3)C2)O1 | -4.34% (inactive)
44 | Oc1c(C(c2cccs2)N2CCN(c3ccc(F)cc3)CC2)sc2ncnn12 (centres undefined) | -2.78% (inactive)
45 | Cc1noc(C)c1C(=O)OC(C)C(=O)Nc1ccc2c(c1)OCO2 (centres undefined) | -4.06% (inactive)
46 | O=C(Oc1ccc(Br)cc1C(=S)N1CCOCC1)c1cccc([N+](=O)[O-])c1 | 5.11% (inactive)

Row | SMILES | inhibition
47 | COC(=O)c1ccc(Cc2ccccc2)o1 | -1.95% (inactive)
48 | CCCNC(=O)C1(C)CCCN(C(=O)c2oc3ccccc3c2C)C1 (centres undefined) | -2.54% (inactive)
49 | CN(C)S(=O)(=O)c1cccc(C(=O)N/N=C\c2ccco2)c1 | -2.34% (inactive)
50 | Cc1sc2nc(CSCC(=O)NC3CCCCC3)[nH]c(=O)c2c1C | 22.1% (active)
51 | S=c1[nH]nc(CSCc2ccc(Cl)cc2Cl)n1-c1ccccc1 | 21.5% (active)
52 | C=CC1=C(C(=O)O)N2C(=O)[C@@H](NC(=O)/C(=N/OCC(=O)O)c3csc(N)n3)[C@H]2SC1 | 28.6% (active)
53 | CCCCCN(C(=O)NC(=O)Nc1ccccc1OC)S(C)(=O)=O | 5.33% (inactive)
54 | Cc1cccc(CS(=O)(=O)c2ncc(Cl)c(C(=O)Nc3ccc(F)cc3)n2)c1 | 31.4% (active)
55 | COc1ccc([N+](=O)[O-])cc1NC(=O)COC(=O)/C=C/c1ccco1 | 5.77% (inactive)
56 | Cc1cccc(C(=O)Nc2c(-c3ccc(F)cc3)nc3ncccn23)c1 | 1.66% (inactive)
57 | CC(=O)c1cccc(NC(=O)CN2C(=O)c3cccnc3Oc3ccc(Cl)cc32)c1 | 1.98% (inactive)
58 | COc1cccc(N(C)C(=O)[C@@H](C)[C@@H](O)c2ccc3ccccc3c2)c1 | -1.81% (inactive)
59 | CCOC(=O)Cc1csc(NC(=O)CSc2nc(C)cc(=O)[nH]2)n1 | 63.7% (active)
60 | Cc1cccc(C)c1NC(=O)C(Cl)C(=O)c1ccccc1 (centres undefined) | 32% (active)
61 | COc1ccc(CN2C(=O)CC(Cc3ccc(C)cc3)C2=O)cc1OC (centres undefined) | 2.37% (inactive)
62 | COc1ccc(N(C)C(=O)C2CCN(S(=O)(=O)c3cccc4nsnc34)CC2)cc1 | -1.3% (inactive)
63 | CC(NCCc1ccc(S(N)(=O)=O)cc1)C(=O)NCc1ccccc1 (centres undefined) | -3.01% (inactive)
64 | COc1ccc(Cl)cc1-n1c(=S)sc2c(=O)n(-c3ccc(F)cc3)c(SCC(=O)O)nc21 | 4.71% (inactive)
65 | COc1cc(/C=C/C(=O)n2cnc3ccccc32)cc(OC)c1OC | 5.15% (inactive)
66 | O=C(Nc1ccc(Cl)cc1)Nc1ccc(Oc2cccnc2)nc1 | 1.37% (inactive)
67 | CCc1c(C)nc(N)n2c(SCC(=O)NC3CCCCC3)nnc12 | -2.99% (inactive)
68 | O=C(OCC#CCSc1nnc(-c2ccco2)o1)c1ccc(F)cc1 | -2.56% (inactive)
69 | Cc1cc(C(=O)OCC(=O)N2C(C)CCCC2C)c2ccccc2n1 (centres undefined) | 7.6% (inactive)

Row | SMILES | inhibition
70 | CCOCCn1c(C(C)C)nc2ccccc21 | -1.59% (inactive)
71 | CCc1ccc(N(C(=O)c2csnn2)C(C(=O)NC2CCCCC2)c2ccncc2)cc1 (centres undefined) | 0.98% (inactive)
72 | Cc1ccc(NC2(C#N)C(=O)Nc3ccccc32)cc1 (centres undefined) | -2.14% (inactive)
73 | N#Cc1ccccc1-n1c(N)c(C(=O)N2CCCC2)sc1=S | 12.5% (inactive)
74 | CN(C)c1ccc(C(CC(=O)O)C(=O)O)cc1 (centres undefined) | 39.2% (active)
75 | CCCn1c(C)cc(-c2csc(NC(=O)CCc3nc4ccccc4c(=O)[nH]3)n2)c1C | 9.77% (inactive)
76 | c1ccc(C2CNCc3c2ccc2ccccc32)cc1 (centres undefined) | 2.21% (inactive)
77 | CC(C)(C)c1ccc(CSc2nnc(-c3cccs3)o2)cc1 | -1.14% (inactive)
78 | COc1cc(C(=O)Nc2cc(C(F)(F)F)ccc2N2CCOCC2)ccc1O | -2.71% (inactive)
79 | CC(=O)N(O)CCCCCNC(=O)CCC(=O)N(O)CCCCCNC(=O)CCC(=O)N(O)CCCCCNC(=O)CCC(=O)O | -4.14% (inactive)
80 | CC(CCN1CCC(C(O)(c2ccccc2)c2ccccc2)CC1)Oc1ccc(C(F)(F)F)cc1 (centres undefined) | 0.57% (inactive)
81 | Cc1ccc(/C=C(\C#N)C(=O)Nc2cccc3ncccc23)o1 | 24.4% (active)
82 | CC1CCN(C(=S)c2cccc(O)c2)CC1 | 3% (inactive)
83 | Cc1sc(NC(=O)C2C3CCC(O3)C2C(=O)O)c(C(=O)OC(C)C)c1-c1ccc(Cl)cc1 (centres undefined) | 22.5% (active)
84 | Cc1nn(-c2ncccn2)c2c1C(=O)CC(C)(C)C2Br (centres undefined) | -1.26% (inactive)
85 | COc1ccc(N2CCN(CCNS(=O)(=O)c3ccc(C(C)(C)C)cc3)CC2)cc1 | 0.09% (inactive)
86 | COC(=O)[C@]12C[C@H](CC(=O)NCc3ccccc3)C(=O)N(CCC3=CCCCC3)C1=C[C@H](C(C)C)O[C@@H]2C1CC1 | -0.96% (inactive)
87 | CCC(=O)c1c(CC)c2n3c1=CC[C@H]3CC(Br)C=2 (some centres undefined) | 0.28% (inactive)
88 | Cc1cc(S(=O)(=O)NC2CCCC2)ccc1-n1cnnn1 | 3.87% (inactive)
89 | Cc1c(C(C)c2ccccc2O)[nH]c2ccccc12 (centres undefined) | 2.86% (inactive)
